Laboratory results from PubChem BioAssay.
Calls of active or inactive are those of the source.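 The calls were made as follows, unless noted: active = NADPH fluorescence slope more negative than the mean of all samples by about 3 SD, 99.7% confidence; inactive = the rest.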

What was measured:
[1] = inhibitors of TNFa-induced NFkB p65 translocation, primary screen, imaging, HUVEC, MLSMR starter and 10KST1 sets (AID 438;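 active = inhibition above 20% together with a positive visual image hit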;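 also: compound added about 3h40 before a 20 min TNFalpha stimulation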;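 as to inhibition: signal is the nuclear over cytoplasmic p65 intensity ratio per well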); conditions: HUVEC TNFa-induced p65 nuclear translocation; cell count: measured here: nuclei count (cytotoxicity indicator), at 2.08 µM; inhibition: at 2 µM, stronger effect = higher value, 0% TNFa-plus-vehicle, 100% no-TNFa wells
[2] = reduction of polyQ htt aggregates in cells – imaging, exon1htt(103Q)mCFP cells, high-content imaging, primary screen (AID 483;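 active = visual image review flags a hit and inhibition of aggregation exceeds 20%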;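 also: compound exposure lasted 3 days before fixation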;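 as to nuclei count: percent of the per-plate median nuclei count of sample wells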); conditions: exon1htt(103Q)mCFP cell line, aggregate imaging, at 2 µM; inhibition of aggregation: stronger effect = higher value; nuclei count: measured here: cell count, toxicity
[3] = endothelial E-selectin expression blockers – imaging, HUVEC, immunofluorescence, MLSMR starter and 10KST1 sets, primary screen (AID 487;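 active = visually confirmed hit in the image check and inhibition above 20%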;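 as to inhibition: signal is fraction of cell area covered by stained E-selectin grains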;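 as to nuclei count: 100% = median nuclei count of all wells on the same plate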); conditions: HUVEC TNFalpha-induced E-selectin immunofluorescence imaging, at 2 µM; inhibition: stronger effect = higher value; nuclei count: measured here: cell number, toxicity
[4] = molecular target: Voltage-gated potassium channel subunit beta-2 (Rattus norvegicus) (UniProt P62483); assay: inhibitors of rat Kvbeta2 reductase activity – biochemical, NADPH fluorescence, primary screen (AID 622;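 active = fluorescence slope higher than the sample average by over 3 SD, cut at about -0.22 in these data, passing the limit was not always enough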;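 also: slope of raw intensity against log time taken from 70 to 1610 s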); conditions: recombinant KvBeta, 4-cyanobenzaldehyde reduction, at 10 µM, stronger effect = higher value
[5] = molecular target: Voltage-gated potassium channel subunit beta-2 (Rattus norvegicus) (UniProt P62483); assay: enhancers of rat Kvbeta2 NADPH turnover – biochemical, NADPH fluorescence, primary screen (AID 623); conditions: Recombinant KvBeta, NADPH fluorescence decrease slope, 10 min; at 10 µM; stronger effect = lower value;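 also: fluorescence intensity change per second fitted from 20 to 320 s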
[6] = molecular target: Alpha-2C adrenergic receptor (Homo sapiens) (UniProt P18825); assay: compounds altering alpha2C-coupled GIRK flux – cell-based, HEK293 alpha2C/GIRK1/2, thallium flux, primary screen (AID 624;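 active = fluorescence slope after compound addition differing from the mean of all screened samples at 99.7% confidence, in either direction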;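 also: slope of fluorescence ratio to pre-addition baseline per second over 15 to 24 s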); conditions: thallium flux BTC fluorescence, at 10 µM, actives lie on both sides
[7] = blockers of RIG-like receptor reporter activation – cell-based, Sendai virus stimulus, luciferase, 10K MLSCN set, TLR/RLR signaling modifier project, primary screen (AID 602276;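 active = inhibition at or above 50% at 10 µM; inactive = inhibition below 50%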;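 also: firefly luciferase from ISG56 promoter only with Renilla not read in this screen; 0% = Sendai virus plus DMSO and 100% = medium plus DMSO without virus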); conditions: HEK293 RL24 IRF3 luciferase reporter, at 10 µM, stronger effect = higher value
[8] = TLR3 IRF3 reporter activation blockers – cell-based, poly I:C stimulus, luciferase, 10K MLSCN set, primary screen (AID 602277;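 active = inhibition of the reporter signal at or above 50%; inactive = inhibition below 50%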); conditions: HEK293-TLR3 RL24 IRF3 luciferase reporter, at 10 µM, stronger effect = higher value

Voltage-gated potassium channel subunit beta-2 (Rattus norvegicus), sequence (P62483 whole entry, looked up): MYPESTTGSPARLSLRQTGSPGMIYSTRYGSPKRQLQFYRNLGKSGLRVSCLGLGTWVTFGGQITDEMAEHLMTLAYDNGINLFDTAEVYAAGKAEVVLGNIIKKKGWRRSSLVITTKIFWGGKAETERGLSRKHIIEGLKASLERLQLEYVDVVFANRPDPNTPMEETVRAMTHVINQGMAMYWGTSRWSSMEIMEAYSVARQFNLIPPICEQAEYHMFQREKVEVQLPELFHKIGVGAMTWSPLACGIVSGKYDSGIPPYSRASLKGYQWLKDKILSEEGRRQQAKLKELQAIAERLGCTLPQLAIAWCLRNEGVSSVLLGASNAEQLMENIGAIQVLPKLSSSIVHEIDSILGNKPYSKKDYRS
Alpha-2C adrenergic receptor (Homo sapiens), sequence (P18825 whole entry, looked up): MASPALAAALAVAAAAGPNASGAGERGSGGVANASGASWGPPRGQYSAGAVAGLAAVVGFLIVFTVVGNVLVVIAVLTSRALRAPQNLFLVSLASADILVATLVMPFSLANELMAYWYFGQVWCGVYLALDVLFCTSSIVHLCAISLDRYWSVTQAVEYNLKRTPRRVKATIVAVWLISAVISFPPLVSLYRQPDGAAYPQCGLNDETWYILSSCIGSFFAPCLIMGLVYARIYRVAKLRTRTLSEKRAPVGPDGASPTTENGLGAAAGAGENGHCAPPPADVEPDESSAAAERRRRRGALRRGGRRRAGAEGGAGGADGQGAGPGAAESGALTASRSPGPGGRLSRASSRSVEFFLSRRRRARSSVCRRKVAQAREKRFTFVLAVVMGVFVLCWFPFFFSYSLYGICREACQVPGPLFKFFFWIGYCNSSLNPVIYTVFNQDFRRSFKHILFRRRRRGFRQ

SMILES | cell count [1] | inhibition [1] | inhibition of aggregation [2] | nuclei count [2] | inhibition [3] | nuclei count [3] | fluorescence slope [4] | NADPH fluorescence slope [5] | slope [6] | inhibition [7] | inhibition [8]
COc1ccc2nc(NC(=O)C3CCCN(S(=O)(=O)c4cccc5nsnc45)C3)sc2c1 (centres undefined) | 607 | -3.9% (inactive) | -14% (inactive) | 113% | 2% (inactive) | 122% | -0.455 (inactive) | 3.3e-05 (inactive) | 0.00595 (inactive) | -3.68% (inactive) | -37.1% (inactive)
CCN(CCCNC(=O)COc1cc(=O)n(CC)c2ccccc12)c1ccccc1 | 377 | 0.6% (inactive) | 1.3% (inactive) | 104% | 13.8% (inactive) | 96.1% | -0.501 (inactive) | -4e-05 (inactive) | 0.00565 (inactive) | 5.07% (inactive) | 7.25% (inactive)
CC(C)(C)NC(=O)CN(C(=O)CS(=O)CC(=O)Nc1ccc(F)cc1)c1ccc(Cl)cc1 (centres undefined) | 879 | -4.2% (inactive) | 3.2% (inactive) | 66.8% | -9.8% (inactive) | 118% | -0.35 (inactive) | 1.3e-05 (inactive) | 0.00479 (inactive) | 19.1% (inactive) | 19.5% (inactive)
CC1(C)Cc2cccc(OCC(O)CN3CCN(c4ccccn4)CC3)c2O1 (centres undefined) | 518 | -7.3% (inactive) | 3.5% (inactive) | 92.3% | -90.2% (inactive) | 111% | -0.624 (inactive) | -2e-05 (inactive) | 0.00547 (inactive) | -6.85% (inactive) | -0.552% (inactive)
C=CCNC(=O)c1cc(-c2ccccc2O)on1 | 856 | -0.5% (inactive) | -0.2% (inactive) | 109% | -63.2% (inactive) | 113% | -0.588 (inactive) | -1.8e-05 (inactive) | 0.0069 (inactive) | -22.6% (inactive) | -96.4% (inactive)
O=C(CN1C(=O)c2ccccc2C1=O)Nc1ccccc1C(=O)N1CCCC1 | 407 | 4% (inactive) | -27.4% (inactive) | 112% | -13.3% (inactive) | 97.4% | -0.594 (inactive) | -2.3e-05 (inactive) | 0.00562 (inactive) | 4.76% (inactive) | 11.3% (inactive)
O=C1c2ccccc2NC2CCCCCN12 (centres undefined) | 445 | -2.1% (inactive) | -11% (inactive) | 108% | 13.9% (inactive) | 110% | -0.417 (inactive) | 2.2e-05 (inactive) | 0.0068 (inactive) | -2.99% (inactive) | 4.91% (inactive)
CCN1C(=O)CC(C(=O)Nc2ccc(F)cc2)SC1=Nc1ccc2c(c1)OCO2 (centres undefined) | 551 | -28.9% (inactive) | 1.1% (inactive) | 110% | 1.8% (inactive) | 124% | -0.504 (inactive) | -3.2e-05 (inactive) | 0.00494 (inactive) | 18.1% (inactive) | 21.5% (inactive)
CC(C)(Oc1ccc(Cl)cc1)C(=O)NCc1ccncc1 | 419 | 5.2% (inactive) | -21% (inactive) | 96.4% | -85.3% (inactive) | 113% | -0.297 (inactive) | -5.5e-05 (inactive) | 0.00503 (inactive) | 11.3% (inactive) | 12.2% (inactive)
CSc1ccc(S(=O)(=O)Nc2cccc(F)c2)cc1 | 342 | 1% (inactive) | -4.6% (inactive) | 82.9% | -34.7% (inactive) | 96.9% | -0.408 (inactive) | -5.1e-05 (inactive) | 0.00352 (inactive) | 15.7% (inactive) | 26.6% (inactive)
Cc1cccc(-n2nc3c(c2NC(=O)CCC2CCCCC2)CS(=O)C3)c1C (centres undefined) | 637 | -8.7% (inactive) | -46.2% (inactive) | 80% | -27.4% (inactive) | 110% | -0.427 (inactive) | -2.6e-06 (inactive) | 0.00515 (inactive) | 10.6% (inactive) | 37.7% (inactive)
O=C(Oc1ccc2ccc(OC(=O)N3CCOCC3)cc2c1)N1CCOCC1 | 388 | 6.8% (inactive) | -8.9% (inactive) | 107% | -7.5% (inactive) | 111% | -0.238 (inactive) | -1.6e-05 (inactive) | 0.00539 (inactive) | -2.44% (inactive) | -16.2% (inactive)
C=CCn1c(SCC(=O)O)nnc1-c1cccc(Cl)c1 | 753 | 1.3% (inactive) | -0.4% (inactive) | 103% | 19.3% (inactive) | 108% | -0.453 (inactive) | -8e-06 (inactive) | 0.00296 (inactive) | 8.76% (inactive) | 18.9% (inactive)
CCCCS(=O)(=O)NC1=NCN(CCOC(=O)c2ccccc2)CN1 | 305 | 0.8% (inactive) | 5.7% (inactive) | 116% | -50.4% (inactive) | 112% | -0.496 (inactive) | -4.1e-05 (inactive) | 0.0043 (inactive) | 13.9% (inactive) | 20.7% (inactive)
COCCN(C(=O)c1csnn1)C(C(=O)NC1CCCCC1)c1cccs1 (centres undefined) | 370 | 5% (inactive) | -6.3% (inactive) | 107% | -52.1% (inactive) | 95.8% | -0.335 (inactive) | 5.1e-05 (inactive) | 0.00648 (inactive) | 10.7% (inactive) | 23.1% (inactive)
CC(Oc1ccc(Cl)cc1Cl)C(=O)Nc1ncccn1 (centres undefined) | 433 | 2.5% (inactive) | -1% (inactive) | 102% | 51.5% (inactive) | 124% | -0.409 (inactive) | 9.1e-05 (inactive) | 0.006 (inactive) | -4.61% (inactive) | -6.91% (inactive)
O=C(CCN1C(=O)C2C3C=CC(C3)C2C1=O)NCCc1ccccc1Cl (centres undefined) | 408 | 10.7% (inactive) | -1.6% (inactive) | 103% | -111% (inactive) | 99.4% | -0.498 (inactive) | -2.1e-05 (inactive) | 0.00634 (inactive) | -11.5% (inactive) | -13.2% (inactive)
CC(C)NC(=O)CSc1nc2ccccc2n1-c1ccccc1 | 379 | 2.5% (inactive) | -2.9% (inactive) | 84.5% | -80.1% (inactive) | 125% | -0.59 (inactive) | 9.8e-06 (inactive) | 0.00781 (inactive) | -22.3% (inactive) | -5.89% (inactive)
N#CCCN1CCN(S(=O)(=O)c2ccc(S(=O)(=O)NC3CCCCC3)cc2)CC1 | 645 | -2.4% (inactive) | -20.2% (inactive) | 124% | -47.2% (inactive) | 115% | -0.584 (inactive) | -4.3e-06 (inactive) | 0.00631 (inactive) | 14.1% (inactive) | 32.4% (inactive)
